This note sets out measurements from PubChem BioAssay (Tox21).

A short description of experiment [1]: A CellTox Green Cytotoxicity Assay to monitor cytotoxicity in HEK293 cells - 40 hour (AID 1224871). Note: nearly all actives have a fitted effect of over 45% in size. Note: potency is the fitted concentration of half-maximal effect. In outline: (§1)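 HEK293 cells, 600/well, were preincubated 5 hours and then exposed to compounds at 37 C for up to 40 hours. A cell-impermeant cyanine dye staining dead-cell DNA was read by fluorescence at 0, 8, 16, 24, 32 and 40 h time points.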
Experiment [2] is described as follows: qHTS RealTime-Glo MT Cell Viability Assay in HEK293 cells - 16 hour (AID 1224872). Note: top concentration of the series differs between compounds; nearly all actives have a fitted effect of over 50% in size. In outline:
(§2)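 Assay medium contained NanoLuc luciferase plus cell-permeant prosubstrate, added with HEK293 cells at 600 cells/well. After 5 h at 37 C/5% CO2 compounds were added; plates stayed at 37 C for 40 h with serial luminescence reads.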
In general terms: Quantitative high-throughput screening tests each substance at several concentrations.

The nature of experiment [3]: qHTS RealTime-Glo MT Cell Viability Assay in HEK293 cells - 40 hour (AID 1224874). Note: nearly all actives have a fitted effect of over 50% in size. Note: potency is the fitted concentration of half-maximal effect. The conditions noted are these: RealTime-Glo luminescence; max response: active compounds read low. In outline: (§3)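 600 cells/well were plated with the nonlytic NanoLuc/prosubstrate reagent, pre-incubated 5 h, then given 23 nL of compound in DMSO. Incubation at 37 C for 40 h, with luminescence from viable-cell-reduced substrate read repeatedly from 0 h.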

Experiment [4] can be described thus: A CellTox Green Cytotoxicity Assay to monitor cytotoxicity in HepG2 cells - 24 hour (AID 1224878). Note: nearly all actives have a fitted effect of over 45% in size. Note: potency is the fitted concentration of half-maximal effect. In a few lines:
(§4)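 HepG2 cells, 600/well, preincubated 5 h with CellTox Green dye, then exposed to Tox21 compounds in DMSO at 37 C for up to 40 h. Dead-cell DNA fluorescence read at the indicated time point.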

Experiment [5] is described as follows: A CellTox Green Cytotoxicity Assay to monitor cytotoxicity in HepG2 cells - 40 hour (AID 1224879). Note: nearly all actives have a fitted effect of over 40% in size. Note: potency is the fitted concentration of half-maximal effect. In outline:
as §4

Experiment [6] in a line: qHTS RealTime-Glo MT Cell Viability Assay in HEK293 cells - 0 hour (AID 1224880). Note: top concentration of the series differs between compounds; nearly all actives have a fitted effect of over 45% in size. In outline:
as §3

Experiment [7] in a line: A CellTox Green Cytotoxicity Assay to monitor cytotoxicity in HEK293 cells - 32 hour (AID 1224881). Note: nearly all actives have a fitted effect of over 40% in size. In outline:
as §1

A short description of experiment [8]: A CellTox Green Cytotoxicity Assay to monitor cytotoxicity in HepG2 cells - 0 hour (AID 1224882). Note: nearly all actives have a fitted effect of over 35% in size. In outline: as §4
Experiment [9] can be described thus: A CellTox Green Cytotoxicity Assay to monitor cytotoxicity in HepG2 cells - 32 hour (AID 1224883). Note: nearly all actives have a fitted effect of over 50% in size. Note: potency is the fitted concentration of half-maximal effect. In a few lines: as §4
Experiment [10] in a line: A CellTox Green Cytotoxicity Assay to monitor cytotoxicity in HEK293 cells - 8 hour (AID 1224884). Note: nearly all actives have a fitted effect of over 35% in size. In a few lines:
as §1

The nature of experiment [11]: qHTS RealTime-Glo MT Cell Viability Assay in HepG2 cells - 16 hour (AID 1224885). Note: nearly all actives have a fitted effect of over 50% in size. In a few lines:
(§5)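 qHTS, HepG2, 600 cells/well, RealTime-Glo (NanoLuc + prosubstrate) added with cells; 5 h preincubation; DMSO compound addition; 37 C; luminescence at 0/8/16/24/32/40 h.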

Experiment [12] is described as follows: qHTS RealTime-Glo MT Cell Viability Assay in HEK293 cells - 24 hour (AID 1224886). For activity change, negative = cytotoxicity: top concentration of the series differs between compounds. Note: nearly all actives have a fitted effect of over 50% in size. Note: potency is the fitted concentration of half-maximal effect. In outline:
as §2

The nature of experiment [13]: qHTS RealTime-Glo MT Cell Viability Assay in HEK293 cells - 8 hour (AID 1224887). For activity change, negative = cytotoxicity: top concentration of the series differs between compounds. Note: nearly all actives have a fitted effect of over 50% in size. Note: potency is the fitted concentration of half-maximal effect. In a few lines:
as §3

Experiment [14] is described as follows: A CellTox Green Cytotoxicity Assay to monitor cytotoxicity in HEK293 cells - 16 hour (AID 1224888). Note: nearly all actives have a fitted effect of over 35% in size. Note: potency is the fitted concentration of half-maximal effect. In outline: as §1
Experiment [15] can be described thus: A CellTox Green Cytotoxicity Assay to monitor cytotoxicity in HepG2 cells - 8 hour (AID 1224890). Note: nearly all actives have a fitted effect of over 45% in size. In outline:
as §4

A short description of experiment [16]: qHTS RealTime-Glo MT Cell Viability Assay in HepG2 cells - 8 hour (AID 1224873). Note: nearly all actives have a fitted effect of over 55% in size. In a few lines:
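HepG2 cells (600/well) mixed with RealTime-Glo MT reagent, settled 5 h at 37 C/5% CO2 before compound addition. Nonlytic NanoLuc luminescence from viable-cell prosubstrate reduction read repeatedly during 40 h treatment at 37 C.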

Experiment [17] is described as follows: A CellTox Green Cytotoxicity Assay to monitor cytotoxicity in HEK293 cells - 24 hour (AID 1224875). For activity change: series mostly up to about 77 µM. Note: nearly all actives have a fitted effect of over 45% in size. Note: potency is the fitted concentration of half-maximal effect. In a few lines: as §1
A short description of experiment [18]: A CellTox Green Cytotoxicity Assay to monitor cytotoxicity in HepG2 cells - 16 hour (AID 1224876). Note: nearly all actives have a fitted effect of over 45% in size. In a few lines: as §4
Experiment [19] can be described thus: qHTS RealTime-Glo MT Cell Viability Assay in HepG2 cells - 0 hour (AID 1224889). Note: nearly all actives have a fitted effect of over 50% in size. In a few lines:
as §5

Experiment [20] can be described thus: qHTS RealTime-Glo MT Cell Viability Assay in HepG2 cells - 32 hour (AID 1224877). Note: nearly all actives have a fitted effect of over 55% in size. In outline:
as §5

Each structure is given as a SMILES string. A number with no mark means an inactive call. Inconclusive results are not listed. Activity calls are given as the source filed them. Calls come from the whole dose curve; as a rule, active = well fitted curve in the direction sought with a large enough effect in the repeat runs; inconclusive = weak or mixed curves; inactive = no such curve, though single readings can be large; an effect the other way counts as inactive or inconclusive.
% is set by controls: 0 for no effect and ±100 for the full control effect.

Consider `Cn1cnc2c(F)c(Nc3ccc(Br)cc3Cl)c(C(=O)NOCCO)cc21`, for which the Potency entry in [1], in experiment [2], in [7], in [8], in [10] and in experiment [12] was “inactive” each time. Besides, the Potency entry in experiment [13], in experiment [14] and in experiment [15] was “inactive” in each case. Moreover, the max response in experiment [3] is -9.97%. The Potency in [4] is 0.0301 µM (active); in experiment [5] it was 0.0379 µM (active); in [9], 0.0379 µM (active). Besides, the outcome in [6] and in experiment [11] was inactive.
For `Cc1c(-c2ccccc2)oc2c(C(=O)OCCN3CCCCC3)cccc2c1=O`, the Potency entry in experiment [1], in [17], in experiment [18], in [4], in experiment [5] and in experiment [7] was “inactive” each time. The Potency result in experiment [8], in experiment [9], in [10], in experiment [19] and in experiment [15] was “inactive” throughout. The outcome in experiment [16], in experiment [6] and in experiment [11] was inactive. Moreover, in experiment [13], the Potency is 19 µM (active).
For `OCc1c2ccccc2cc2ccccc12`, the Potency result in experiment [1], in experiment [17], in experiment [18], in [20], in experiment [4] and in [5] was “inactive” in each case. For the same compound, the Potency entry in experiment [7], in experiment [8], in [9], in experiment [10], in experiment [14] and in experiment [19] was “inactive” in each case. Further, the Potency entry in [15] was “inactive”. The result in [16], in [6] and in experiment [11] was inactive.
As for `CC1(O)CSC(C)(O)CS1` (configuration not stated), the Potency result in [1], in [17], in experiment [18], in experiment [20], in experiment [4] and in [5] was “inactive” in each case. For the same compound, the Potency entry in [10], in experiment [12] and in [15] was “inactive” in each case. The max response in experiment [3] was 5.86%. For the same compound, the result in [6] and in [11] was inactive.
For the compound `O=C1Nc2ccc([N+](=O)[O-])cc2C1=O`, the Potency entry in experiment [1], in experiment [18], in experiment [20], in experiment [4], in experiment [5] and in experiment [7] was “inactive” in each case. Further, the Potency result in [8], in [10], in experiment [14], in experiment [19] and in experiment [15] was “inactive” each time. For the same compound, the result in [16] and in experiment [11] was inactive.
In the case of `CN(C)C(=O)NC1(c2ccccc2)CCN(CCC[C@]2(c3ccc(Cl)c(Cl)c3)CCCN(C(=O)c3ccccc3)C2)CC1`, the cytotoxicity increase is 31% [at 15.8 µM] in experiment [1]; 15.3% [at 15.8 µM] in [18]; 19.1% [at 15.8 µM] in [7]; -1.4% [at 15.8 µM] in experiment [10]; 9.35% [at 15.8 µM] in [15]. In addition, the viability change, negative = cytotoxic in experiment [16] is -6.85% [at 15.8 µM]. In addition, the activity change in experiment [17] was 4.75% [at 15.8 µM, active compounds read high]; in experiment [14], -0.407% [at 15.8 µM, active compounds read high]. Also, the cytotoxicity in [4] was 19.6% [at 15.8 µM]; in experiment [8] it was -1.48% [at 15.8 µM]. Besides, the activity change, negative = cytotoxicity in experiment [6] is 0.507% [at 15.8 µM]; in experiment [13], -28.2% [at 15.8 µM]; in experiment [19], -2.18% [at 15.8 µM]. Also, the activity change, negative = cytotoxic in experiment [11] was -10.4% [at 15.8 µM].
Take `CCCCCCOc1ccc(N)cc1`: the Potency in [1] is 43.6 µM (active); in experiment [13], 19.5 µM (active). For the same compound, the call in experiment [16], in experiment [6] and in experiment [11] was inactive. The Potency entry in experiment [18], in experiment [20], in experiment [8], in experiment [10], in experiment [14] and in experiment [19] was “inactive” in each case. Further, the Potency result in experiment [15] is “inactive”.
Take `CN(C)CCOc1ccccc1Cc1ccccc1`: the Potency result in experiment [1], in experiment [2], in experiment [17], in [20], in experiment [7] and in experiment [10] was “inactive” each time. For the same compound, the Potency result in experiment [12], in experiment [13], in [14] and in [19] was “inactive” in each case. In experiment [11], the call was inactive.
Consider `O=C1CCCc2ccccc21`, for which the Potency result in [2], in experiment [17], in experiment [18], in experiment [20], in experiment [4] and in experiment [5] was “inactive” throughout. Further, the Potency result in experiment [7], in experiment [8], in experiment [9], in experiment [10], in [12] and in experiment [13] was “inactive” each time. In addition, the Potency result in [14], in experiment [19] and in experiment [15] was “inactive” throughout. The result in experiment [16], in experiment [6] and in experiment [11] was inactive. In experiment [3], the max response is 23.3%.
For `CCN(CCCc1ccccc1)CCCc1ccccc1`, the Potency entry in experiment [1], in [18], in experiment [4], in experiment [8], in experiment [9] and in experiment [10] was “inactive” in each case. Further, the Potency result in [13], in experiment [14], in experiment [19] and in experiment [15] was “inactive” in each case. Moreover, the outcome in experiment [16], in [6] and in experiment [11] was inactive.
Take `CC1(C)C(=O)N(Cl)C(=O)N1Br`: the Potency result in experiment [1], in [17], in experiment [18], in experiment [20], in experiment [4] and in experiment [5] was “inactive” throughout. Moreover, the Potency result in [8], in experiment [10], in experiment [12], in experiment [13], in experiment [14] and in experiment [15] was “inactive” each time. Also, the compound was classed as inactive in experiment [16] and in experiment [11]. Besides, the max response in experiment [3] was 17%.
In the case of `CCOc1ccc(NS(=O)(=O)c2ccc(N)cc2)nn1`, the Potency entry in experiment [1], in experiment [17], in experiment [18], in experiment [20], in experiment [4] and in [7] was “inactive” in each case. Besides, the Potency result in [8], in experiment [9], in experiment [10], in [14], in experiment [19] and in experiment [15] was “inactive” throughout. Also, the result in experiment [16], in experiment [6] and in experiment [11] was inactive.
For `CN1CCN(c2c(F)cc3c(=O)c(C(=O)O)cn(CCF)c3c2F)CC1`, the Potency result in experiment [2], in [18], in [20], in experiment [4], in [5] and in experiment [8] was “inactive” throughout. Further, the Potency entry in experiment [9], in experiment [12], in experiment [13], in experiment [19] and in [15] was “inactive” in each case. Further, the result in [16], in experiment [6] and in experiment [11] was inactive. In addition, the max response in experiment [3] is 10.4%. Further, the Potency in experiment [17] and in [14] was 5.35 µM (active) throughout.
On to `Cc1ccccc1C(=O)Nc1ccc(C(=O)N2CCCC(O)c3cc(Cl)ccc32)c(C)c1` (configuration not stated), for which the Potency result in experiment [1], in experiment [17], in [18], in experiment [20], in experiment [4] and in experiment [5] was “inactive” each time. For the same compound, the Potency entry in [7], in experiment [8], in experiment [9], in [10], in [14] and in experiment [15] was “inactive” throughout. Moreover, the compound was called inactive in experiment [16] and in [11].
Consider `COc1ccc2nc(NC(=O)Nc3ccccc3)sc2c1`, for which the Potency in [1] was 26.8 µM (active); in [3], 6.01 µM (active); in experiment [5], 4.25 µM (active); in experiment [12], 4.77 µM (active). In addition, the compound was called inactive in experiment [16], in [6] and in experiment [11]. Further, the Potency result in experiment [18], in experiment [20], in [10], in [14], in [19] and in experiment [15] was “inactive” in each case.
With `CC(C)Nc1nc(N)nc(Cl)n1`, the Potency entry in [2], in experiment [17], in experiment [18], in [20], in experiment [4] and in experiment [5] was “inactive” throughout. Also, the Potency entry in [7], in [9], in [10], in experiment [12], in experiment [13] and in experiment [14] was “inactive” throughout. The Potency result in experiment [19] and in experiment [15] was “inactive” throughout. Further, the compound was called inactive in experiment [16], in experiment [6] and in experiment [11]. Besides, the max response in experiment [3] is 10.6%.
